High-throughput results deposited in PubChem by National Center for Advancing Translational Sciences (NCATS).
An excerpt weighted towards active compounds, which were near 3.9% of everything screened.
HepG2 tox = kills HepG2 cells in TGF-b inhibitor counter-screen | HepG2 CAGA-GFP viability, ATP luminescence, 18 h | Potency, µM (series often up to 46.1 µM), for inactives: at the top dose activity change, negative = cytotoxicity, actives largely listed as cytotoxic | hit rate 0.76% among 410,000
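HepG2 CAGA-GFP cells (1000/well, DMEM with 1% FBS) received compound, then TGF-beta at 500 pg/mL final, and were incubated 18 hours at 37 degrees C. Viability was read by CellTiter-Glo luminescence. Media-only wells were set as complete cell-killing and DMSO as no toxicity.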
S2 tox = cell viability loss in ATXN counter-screen. S2 cells (HEK-293 line with an ATXN2-luciferase reporter) viability, CellTiter-Fluor protease fluorescence, 24 h. Potency, µM (titrated, usually from 56.7 µM), most hits filed as cytotoxic. hit rate 0.49% among 400,000. AID 651635; note: nearly all actives have a fitted effect of over 40% in size
HT1080 IDH1KD tx = HT-1080 IDH1 knockdown cell toxicity (counter line) | HT-1080 IDH1 knockdown viability, ATP luminescence, 48 h | Potency, µM (top dose mostly 46.1 µM), for inactives: top-dose activity, negative = toxicity, actives largely listed as cytotoxic | hit rate 2% among 360,000;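 note: 0% = DMSO wells and -100% = cell-free medium wells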
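% activity derives from luminescence (CellTiter-Glo), normalised to DMSO and no-cell wells. HT-1080-IDH1KD cells, 750/well, had 48 h compound exposure at 37 °C.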
HT1080NT lethal = kills 2HG-producing HT-1080-NT fibrosarcoma cells; HT-1080-NT fibrosarcoma viability, CellTiter-Glo ATP luminescence, 48 h; Potency, µM (series often up to 46.1 µM), for the others: at the highest dose activity, negative = less viability, hits mostly cytotoxic; hit rate 1.6% among 360,000; AID 686970;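 note: NT is the 2HG producing partner of a matched IDH1 knockdown line; 0% = DMSO-treated cells and -100% = media-only wells without cells; nearly all actives have a fitted effect of over 55% in size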
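Toxicity toward the 2HG-producing NT line was scored as %Activity, normalised to DMSO and no-cell wells, from CellTiter-Glo luminescence after 48 hours' treatment.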
TGFb inhibitor = blocks TGF-b signaling; HepG2 CAGA-GFP TGF-b/SMAD3 reporter, GFP fluorescence, 18 h; TGF-beta stimulated, 500 pg/mL final; AID 588855; hit rate 1.2% among 410,000; Potency, µM (doses to about 46.1 µM), without a hit: top-dose activity, negative = inhibition, hits mostly inhibitors; note: % is set by controls: 0 for no effect and ±100 for the full control effect; nearly all actives have a fitted effect of over 65% in size
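TGF-beta reporter screen: HEPG2 CAGA-GFP, 1% FBS, 500 pg/mL TGF-beta final, 18 h; per-cell GFP summed per well; curves fitted and categorized by class.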
ATXN2 expr inh = ATXN2 expression inhibition; hit rate 0.72% among 360,000; Potency, µM (highest dose often 57 µM), for the others: at the top dose activity change, negative = inhibition, hits mostly inhibitors; HEK-293 ATXN2-luciferase reporter, luminescence, 24 h; AID 1745845; note: % is set by controls: 0 for no effect and ±100 for the full control effect; nearly all actives have a fitted effect of over 55% in size
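qHTS (up to 57 uM final) was run with 24 h compound exposure of reporter cells at 37 °C. Each well was multiplexed: SteadyGlo luminescence measured ATXN2-luciferase expression after a fluorogenic Gly-Phe-AFC viability readout (25 uM final).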
Starred values were filed as active, the others as inactive; i = inactive; ? = inconclusive; . = no result given; ! = a repeat was not active; [ ] = dose if it differs, or a comment. Calls come from the whole dose curve; as a rule, active = well fitted curve in the direction sought with a large enough effect; inconclusive = small, poorly fitted or top-dose-only effect, or another doubt; inactive = no such curve, though single readings can be large; an effect the other way counts as inactive or inconclusive. Potency is the fitted concentration of half-maximal effect.

SMILES	HepG2 tox	S2 tox	HT1080 IDH1KD tx	HT1080NT lethal	TGFb inhibitor	ATXN2 expr inh
COc1cccc(C2=CC(c3cccc(OC)c3OC)n3nnnc3N2)c1 (configuration not stated)	-39.9%	i	16.4µM*	?	-12.3%	5.7%
COCC(=O)Nc1cc(C(=O)N2CCN(c3ccccc3)C(=O)C2)cc2nc(-c3ccccc3)n(C)c12	.	i	.	.	.	.
Cc1ccc(C(=O)NC(C#N)=C(Cl)Cl)cc1	-106.0%	?	20.6µM*	6.51µM*	?	-30.1%[11.3 µM]
O=C(Nc1ccc(Br)cn1)c1cccc(-c2cc3ccccc3oc2=O)c1	-19.9%	i	23.1µM*	?	13.3%	-27.3%
CC(=O)OCCCNc1cc(Sc2ccc(C)cc2)c2nonc2c1[N+](=O)[O-]	-26.7%	?	-14.5%	-5.3%	-5.1%	-61.9%
CCOC(=O)Nc1ccc2nc(-c3cscn3)[nH]c2c1	-31.5%	i	25.9µM*	?	0.4%	.
CC(C)(C)n1ncc2c(=O)n(Cc3ccccc3C(F)(F)F)cnc21	-2.9%	.	.	.	6.1%	.
CC(C)(C)OC(=O)N1CCC(c2c(C(=O)NCC3CCN(C4CCCC4)C3)cnn2-c2cccc(Cl)c2)CC1 (configuration not stated)	-38.3%	?	18.4µM*	?	?	?
CCc1ccc(C(CNC(=O)c2ccc3c(=O)n(-c4ccccc4F)c(=S)[nH]c3c2)N(C)C)cc1 (configuration not stated)	-16.0%	i	32.6µM*	?	-20.5%	-19.6%
FC(F)(F)c1nc2nc(Cl)c(Cl)nc2[nH]1	-3.5%	?	-19.9%	-17.4%	-11.3%	.
COc1cc(CN2CCCC(c3nc(-c4ccncc4)ncc3-c3ccccc3)C2)ccc1O (configuration not stated)	.	i	.	.	.	.
CCc1cccc(CC)c1NC(=S)Nc1cccc(Cl)c1Cl	17.8µM*	i	1.8%	-0.1%	?	0.5%
C[n+]1ccc(/C=C/c2ccc(C=S)cc2)c2ccccc21	-38.6%	.	.	.	0.7%	.
CCNc1ccccc(-c2ccc3ccccc3n2)c1=O	1.9%	?	3.7%	-1.5%	-10.6%	58.5%
CCCOC(=O)N1CCN(/[N+]([O-])=N/Oc2ccc([N+](=O)[O-])cc2[N+](=O)[O-])CC1	-97.1%	.	.	.	7.08µM*	.
Cc1c(Cl)cccc1NC(=O)CSc1nc(=O)[nH]c2c1CCCC2	-10.6%	.	.	.	?	.
CC1(C)SCCN(S(=O)(=O)c2ccc(OCC#CCO)cc2)[C@@H]1C(=O)NO	.	.	.	.	.	-13.8%
CSc1nccc(-c2cc(Cl)c3c(c2)CC(CNC(=O)c2nonc2C)O3)n1 (configuration not stated)	.	i	.	.	.	.
CCOC(=O)N1CCN(C(=O)c2ccc3c(=O)n(-c4ccccc4F)c(=S)[nH]c3c2)CC1	6.9%	i	-5.4%	-1.0%	1.9%	-13.2%[11.3 µM]
COc1nnc(-c2ccc(N3CCCCC3)c(NC(=O)c3ccccc3Cl)c2)c2ccccc12	-6.5%	.	.	.	?	.
Cc1nc2ccccc2nc1OCc1ccccc1	-6.5%	i	-2.7%	-1.5%	-15.5%	16.7%
COc1ccc(S(=O)(=O)Nc2cccc3ccccc23)cc1	0.5%	.	.	.	-13.0%	.
CC(=O)NC1=NN(C(C)=O)C(C)(c2ccccc2)S1 (configuration not stated)	-20.1%	i	7.08µM*	2µM*	1.0%	-17.6%
COc1cc(=O)n2c(c1C(=O)N(C)Cc1ccsc1)CCN(Cc1c(C)nn(C)c1Cl)CC2	.	i	.	.	.	.
O=C1[C@@H](Oc2ccccc2)[C@@H](c2ccncc2)N1c1ccccc1	-19.6%	i	20.6µM*	?	?	-7.8%
SMILES	HepG2 tox	S2 tox	HT1080 IDH1KD tx	HT1080NT lethal	TGFb inhibitor	ATXN2 expr inh
CCOC(=O)C(O)c1ccccc1 (configuration not stated)	.	i	.	.	.	6.7%
O=C(NCCN1CCCC1)c1ccccc1Cl	6.1%	i	6.4%	-6.3%	-4.6%	-10.2%
CS(=O)(=O)c1ccc(S(=O)CC(=O)OCc2ccccc2)c([N+](=O)[O-])c1 (configuration not stated)	7.08µM*	.	4.11µM*	5.8µM*	4.47µM*	?
CCOC(=O)c1sc2nc(CSc3ccccc3)nc(N3CCC(C(N)=O)CC3)c2c1C	-26.5%	?	23.1µM*	?	?	?
CC(NC(=O)c1sc2ncccc2c1-n1cccc1)c1ccccc1 (configuration not stated)	-30.2%	i	.	.	-29.1%	5.6%
CCC1CN(CCNC(=O)c2cccc(C(=O)OC)c2)Cc2cc(OC)ccc2O1 (configuration not stated)	.	i	.	.	.	.
CCN1CCN(Cc2ccc(NC(=O)c3ccc(C)c(NC(=O)c4cncc(-c5cccs5)c4)c3)cc2C(F)(F)F)CC1	10µM*	.	18.4µM*	20.6µM*	?	14.1µM*
CCOC(=O)C1=C[C@@H](C(C)(C)C)N(S(=O)(=O)c2ccc(C)cc2)[C@H]1c1ccc(C)cc1	-29.8%	i	13µM*	?	?	-6.3%
Nc1ncn([C@@H]2O[C@H](CO)[C@@H](O)[C@H]2O)c(=O)n1	-28.9%	i	1.84µM*	1.64µM*	11.2µM*	6.31µM*!
CCCCC(O)/C=C(C)/C=C/C=C/C(=O)N1CCCC1=O (configuration not stated)	.	i	.	.	.	14.6%
CN(C)CCNC(=O)c1ccc2c(=O)n(Cc3ccc(Cl)cc3)c(=S)[nH]c2c1	-77.3%	i	?	23.1µM*	?	-21.8%
Cc1cccc(C)c1OCC(O)CN(Cc1ccccc1O)C1CCCCC1 (configuration not stated)	-32.8%	i	?	9.2µM*	?	-30.0%
O=C(CC(C(=O)O)n1ccnc1)c1ccc(Cl)cc1 (configuration not stated)	6.3%	.	.	.	-12.8%	.
CCOC(=O)c1ccc(NC2=CC(=O)C(=O)c3ccccc32)cc1	-21.9%	?	-15.9%	-25.5%	?	-23.3%
COc1ccc(C2c3cc4c(cc3OC(NNC(N)=O)C2C)OCO4)cc1 (configuration not stated)	-3.9%	i	16.4µM*	?	-25.2%	-5.0%
COc1cccc(CNC(=O)CN2C(=O)N(c3ccc(C)cc3C)S(=O)(=O)c3ccccc32)c1OC	-4.0%	i	.	.	?	-27.4%
CCn1cc(S(=O)(=O)c2ccc(C)cc2C)c(=O)c2cc(F)c(N3CCCC3)cc21	-22.6%	.	.	.	?	.
C1=C(c2ccc3c(c2)CN(Cc2cccn2-c2ncccn2)CCO3)Cc2ccccc21	.	i	.	.	.	.
O=C(CCCl)Nc1nc2c(s1)CCc1ccccc1-2	10µM*	?	9.2µM*	9.2µM*	?	?
